Mtb MbtI inh: MbtI salicylate synthase inhibition; inhibition, % (concentration not given with the values); 0.89% of 100,000 active; P9WFX0; purified MbtI enzyme, fluorescence intensity read-out; in the data active = inhibition mostly above about 56%, no sharp cut-off; inactive = mostly below about 77%
PV pol inh: poliovirus RNA polymerase inhibition | P03300 | poliovirus polymerase elongation, fluorescence polarization; hits give low values | % elongation, % (compound at 16.7 µg/mL) | 0.66% of 150,000 active; in the data active = % elongation below about 90%
Target sequence (P03300 1749-2209 limits assumed): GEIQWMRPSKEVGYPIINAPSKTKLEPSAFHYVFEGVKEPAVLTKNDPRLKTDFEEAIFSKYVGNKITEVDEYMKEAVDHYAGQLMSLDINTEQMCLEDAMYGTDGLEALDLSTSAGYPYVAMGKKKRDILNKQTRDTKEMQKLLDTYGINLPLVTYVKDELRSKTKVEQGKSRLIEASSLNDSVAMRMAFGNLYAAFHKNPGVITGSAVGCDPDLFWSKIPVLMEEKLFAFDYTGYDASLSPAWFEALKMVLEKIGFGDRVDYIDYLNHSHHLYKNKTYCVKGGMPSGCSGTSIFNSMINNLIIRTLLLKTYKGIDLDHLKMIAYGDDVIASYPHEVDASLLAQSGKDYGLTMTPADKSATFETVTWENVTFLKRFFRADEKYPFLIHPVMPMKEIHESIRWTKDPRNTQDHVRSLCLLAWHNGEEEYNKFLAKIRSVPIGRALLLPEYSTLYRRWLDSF
AID504770: growth inhibitors of E. coli YBA685 in a screen for V. cholerae RctB (chromosome II replication) inhibitors. 0.27% of 130,000 active. E. coli YBA685 rctB-dependent plasmid, OD600 growth, 3 h; hits give low values. AID 504770. z-score (test concentration not listed); in the data active = z-score below about -2, passing the limit was not always enough
MenB inh: Mtb MenB enzyme inhibition | inhibition, % (no concentration beside the values) | 0.43% of 100,000 active | MenB enzyme assay, absorbance read-out | AID 540299 | P9WNP5; in the data active = inhibition above about 21%, passing the limit was not always enough
* = called active by the depositor; / = no result given. Most compounds without a hit are left out; they make up all but 1.5% or so of the library.

SMILES	Mtb MbtI inh	PV pol inh	AID504770	MenB inh
Oc1ccc(NC(=S)Nc2ccc(O)cc2)cc1	-4	106	-0.1	-4
Cn1c(SCC(=O)O)nc2ccccc21	6	102	1.9	37*
COc1ccc2nc(SCC(O)c3ccccc3)[nH]c2c1 (stereo not given)	-9	100	-0.15	/
CCOc1cc(C(C2C(=O)CC(C)(C)CC2=O)C2C(=O)CC(C)(C)CC2=O)ccc1OCc1c(C)no[n+]1[O-]	26	97	-0.2	-7
Nc1cc(C(F)(F)F)ccc1-n1cnc2ccccc21	90*	102	1.1	/
NC(=O)CSc1nc2cc(S(=O)(=O)N3CCOCC3)ccc2o1	87	76*	-0.55	-14
O=C1CSCC(=O)N1c1ccc(Cl)cc1	4	93	-0.7	11
O=C1CSC(N2CCOCC2)=N1	-10	103	-1.3	5
Cn1ncc2c(c(SCc3ccc(Cl)cc3Cl)nn2C)c1=O	21	101	-2	-17
Cc1ccsc1C=Nc1ccc(O)cc1	96*	100	2.2	-28
CC1Cc2scc[n+]2-c2ccccc2N1C=O (stereo not given)	/	105	-0.55	100*
S=c1[nH]nc(NCCCN2CCOCC2)s1	97*	96	-0.6	-19
CCOC(=O)c1ccc2nc(NC(=O)CSc3nc(C)cc(=O)[nH]3)sc2c1	30	101	-0.6	-8
COC(=O)c1cc(-c2ccco2)nc2c1cnn2Cc1ccc2c(c1)OCO2	-28	71*	0.1	3
O=c1[nH]c(-c2cccnc2)nc2ccccc12	/	/	2	/
Cc1ccc(Cc2c[nH]c(=S)s2)cc1	90*	103	-1.3	-65
O=c1[nH]c(=O)n(S(=O)(=O)c2ccc(F)cc2)cc1F	-34	94	0.2	-70
CCOC(=O)c1cccc(NS(=O)(=O)c2ccc3c(c2)CCCN3C(C)=O)c1	-4	102	-0.25	-19
Cc1cc(C)n(N)c(=O)c1C#N	-17	100	-0.25	-29
O=C(/C=C/c1ccco1)CC1(O)C(=O)Nc2ccccc21 (stereo not given)	29	95	-0.65	10
Cc1sc2c(c1C)C1=NS(=O)(=O)CCN1C=N2	112	76*	0.35	-33
O=c1[nH]c(=S)[nH]nc1-c1ccc(F)c(F)c1	101*	98	-0.75	-16
CCN(c1ccccc1)S(=O)(=O)c1ccc(C(=O)OCC#N)cc1	-1	66*	-0.4	12
CCCNC(=O)c1ccc(NC(C)=O)cc1	/	107	0	-8
NCCCc1ccccc1Cl	1	104	-1.8	-18
SMILES	Mtb MbtI inh	PV pol inh	AID504770	MenB inh
CCOC(=O)c1c(NC(=O)c2ccccc2C(=O)O)sc2c1CCCC2	-1	100	-0.25	4
O=C1C2ON(c3ccccc3)C(c3ccncc3)C2C(=O)N1c1cccc(C(F)(F)F)c1 (stereo not given)	-5	100	-0.45	0
Cc1sc2nc(SCC(=O)c3ccc(O)cc3O)[nH]c(=O)c2c1C	88*	76*	-0.05	13
CC(C(=O)NCCC1=CCCCC1)n1ncn2cccc2c1=O (stereo not given)	-12	101	0.7	7
COCCNC(=S)N1CCn2c1nc1ccccc12	84*	91	0.1	-3
Cc1ccc(S(=O)(=O)N2CCCN(C)CC2)cc1	-9	101	-3.9*	/
O=C(O)COc1ncnc2ccccc12	10	104	0.8	27*
N#CSc1cnc(NC2CCCCC2)s1	74*	94	-0.4	-178
CC12CCCC(C(=O)O)(CCC1)C2	/	/	0.3	/
FC(F)(F)c1ccccc1NNC(=S)NCCN1CCOCC1	71*	98	0.7	-25
CCOc1cc(C(=S)N2CCOCC2)ccc1OC	/	65*	-1.2	-21
CCOC(=O)CSc1nn(C)c(=S)s1	25	/	1.2	/
O=c1cc(-c2ccccc2)nc(Nc2nc3ccccc3o2)[nH]1	4	68*	2.5	-30
Nc1n[nH]c(C2CCCCC2)n1	-2	101	0.05	-54
COC(=O)/C=C/S(=O)(=O)c1ccc2ccccc2c1	101*	99	-1.6	-2
O=S1NN(c2ccccc2)S(=O)NN1c1ccccc1 (stereo not given)	7	72*	-0.95	-68
Clc1ccc2c(c1)CCN2	27	100	-2.2	36*
